In PubChem BioAssay AID837 (The Scripps Research Institute Molecular Screening Center, 2007):
Activity calls are given as the source filed them.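 Rule for the calls: active = relative FRET score above 0.01, or acceptor fluorescence over 30% below the sample-well median; inactive = the rest.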

biological target: Protein Rev (Human immunodeficiency virus type 1 group M subtype B (isolate WMJ22)) (UniProt P05866); experiment: disruptors of Rev peptide-RRE RNA complex – biochemical, FRET, acceptor and relative FRET calls, confirmation (AID 837); settings: Fl-Rev peptide / Cy5-RRE RNA FRET, 1536-well; at 8 µM;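 note: relative FRET combines rise in Cy5 acceptor with fall in fluorescein donor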
Sequence (P05866 whole entry, looked up): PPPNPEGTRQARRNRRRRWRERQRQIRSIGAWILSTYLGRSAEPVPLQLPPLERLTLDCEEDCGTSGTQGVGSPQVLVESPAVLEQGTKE

SMILES | outcome
CCCCOc1ccc(CSC(=N)N)cc1[N+](=O)[O-] | inactive
CC(=O)c1ccc2c(c1)c1ccccc1n2CC(C)C | inactive
CC1CC(c2ccccc2)n2nc(NC(=O)c3cccs3)nc2N1 (stereo not given) | inactive
Cc1cc(-c2nc3c4c5c(sc4[nH]c(=O)n3n2)CCC5)c(C)o1 | inactive
CC(NCc1ccc(N(C)C)cc1)C1CC2CCC1C2 (stereo not given) | active
COc1ccccc1NC1=NC(c2ccc(Cl)cc2)N=C(N)N1 (stereo not given) | active
O=C(N/N=C/c1cccc(F)c1)c1cc(-c2ccco2)nc2ccccc12 | active; quenches the donor
O=C(Cn1cnc2ccccc2c1=O)N1CCOCC1 | inactive
CNCCCOc1ccc(C(C)(C)c2ccccc2)cc1 | active
CC1CC(C)CN(Cc2nc(N)nc(Nc3ccccc3)n2)C1 (stereo not given) | inactive
COc1ccc(CN(C)C2CCCCC2)c(C)c1C | inactive
O=c1cc(-c2ccco2)oc2c1ccc1ccccc12 | inactive
O=C(c1cccc(F)c1)N1CCN(c2cccc(Cl)c2)CC1 | inactive
O=C(O)c1ccc2c(c1)[C@@H]1C=CC[C@@H]1[C@H](c1ccccn1)N2 | inactive; quenches the donor
CN(C)CCNCc1ccccc1OC1CCCC1 | inactive
C[n+]1c2n(c3ccccc31)N=C(c1ccc(Cl)cc1)CS2 | active
CCCCCCCCOc1ccc(C2OC34CCCCC3C(C#N)(C#N)C2(C#N)C(=N)O4)cc1 (stereo not given) | inactive
CCc1ccc2nc3nc(C)cc(C)c3c(N)c2c1 | active
CCCCOC(=O)Cn1c(=N)n(CCC)c2ccccc21 | inactive
CC(C)COc1ccc(Cc2cnc(N)nc2N)cc1 | active
